Source: PubChem (National Center for Advancing Translational Sciences (NCATS))
VDR inhibitor: inhibitors of human vitamin D receptor; AID 504847; 400,000 tested, 0.93% active; P11473; Potency, µM, actives largely listed as inhibitors; VDR-SRC2-3 peptide fluorescence polarization, 2 h
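After 23 nl compound addition and a short centrifugation, plates sat for 2 hours at ambient temperature; polarization of fluorescence then indicated loss of VDR binding to peptide SRC2-3.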
PLK1 PBD block: PLK1 (human) polo-box domain binding inhibition | Plk1 PBD binding of FITC phosphopeptide, fluorescence polarization | P53350 | Potency, µM, hits mostly inhibitors | 360,000 tested, 2.8% active | AID 720504; note: series mostly up to about 57 µM; nearly all actives have a fitted effect of over 65% in size
Target sequence (P53350 whole entry, looked up, the tested form may be a part): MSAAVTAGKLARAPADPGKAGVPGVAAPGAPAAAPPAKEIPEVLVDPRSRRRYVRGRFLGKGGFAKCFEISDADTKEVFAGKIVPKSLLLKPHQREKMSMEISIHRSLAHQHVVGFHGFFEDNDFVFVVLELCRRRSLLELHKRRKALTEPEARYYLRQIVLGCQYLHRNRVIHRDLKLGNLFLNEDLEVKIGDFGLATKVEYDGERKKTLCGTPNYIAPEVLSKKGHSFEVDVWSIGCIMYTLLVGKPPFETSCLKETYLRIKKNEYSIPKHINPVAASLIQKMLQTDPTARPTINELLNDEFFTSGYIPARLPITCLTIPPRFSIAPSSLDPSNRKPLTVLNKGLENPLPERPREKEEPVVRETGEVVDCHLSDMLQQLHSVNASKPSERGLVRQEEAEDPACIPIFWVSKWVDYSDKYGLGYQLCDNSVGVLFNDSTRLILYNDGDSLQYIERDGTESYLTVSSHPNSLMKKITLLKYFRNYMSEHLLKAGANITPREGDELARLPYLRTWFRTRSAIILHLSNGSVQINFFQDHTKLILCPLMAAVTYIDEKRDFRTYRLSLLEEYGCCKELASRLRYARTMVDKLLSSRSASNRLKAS
TSHR antag: blocks TSH signaling through the human TSH receptor. P16473. TSHR-expressing cells, TSH-stimulated cAMP HTRF, 2 h; hits give low values. activity change, negative = inhibition, % at 11.5 µM. 330,000 tested, 0.2% active;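 active = activity change below a set negative limit, meaning inhibition stronger than a set level, cut at about -70% in these data; inconclusive = activity change between two set negative limits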
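TSHR-expressing cells were treated with compounds, then stimulated with TSH at EC80 (4nM final) for 2 hours at 37 deg C. Cellular cAMP was measured by HTRF competition between lysate cAMP and cAMP-d2 for a cryptate-labelled anti-cAMP antibody.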
Vif-A3F inh: inhibitors of Vif-A3F interaction. HeLa A3F-eYFP + Vif (tagged APOBEC3F with the HIV-1 protein that degrades it), YFP fluorescence increase. 390,000 tested, 0.2% active. Potency, µM (highest dose often 46.1 µM). AID 602313; note: nearly all actives have a fitted effect of over 65% in size
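HeLa cells stably expressing A3F-eYFP plus Vif, plated and incubated overnight at 37 deg C, then exposed to compounds overnight at 37 deg C. Blocked degradation read as raised yellow fluorescence (Ex 488/Em 500-530).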
Vif-APOBEC3G blk: Vif-A3G binding inhibition; 410,000 tested, 0.076% active; Q9HC16; Potency, µM (titrated, usually from 46.1 µM), actives largely listed as inhibitors; HeLa A3G-eYFP + Vif (tagged APOBEC3G with the HIV-1 protein that degrades it), YFP fluorescence, overnight; note: nearly all actives have a fitted effect of over 60% in size
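HeLa cells stably expressing Vif and C-terminally eYFP-tagged A3G, seeded overnight at 37 deg C, then exposed to compound by pintool overnight at 37 deg C. Rise in yellow fluorescence (Ex 488/Em 500-530, Acumen) marks blocked Vif-driven A3G degradation.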
USP1 UbRho: USP1-UAF1 deubiquitinase inhibition validated | 50 tested, 50% active | Ub-Rhodamine cleavage, fluorescence kinetic read | Potency, µM (titrated, usually from 56.8 µM), hits mostly inhibitors | shares compounds with VDR inhibitor
VDR inh confirm: confirmation of human vitamin D receptor inhibitors. VDR-coactivator inhibition assay, qHTS confirmation. shares compounds with VDR inhibitor. 840 tested, 89% active. AID 602199. Potency, µM, actives largely listed as inhibitors
VDR FP: blocks human VDR-coactivator binding in fluorescein assay; shares compounds with VDR inhibitor; VDR-coactivator binding, fluorescein fluorescence polarization; Potency, µM (titrated, usually from 57.1 µM), actives largely listed as inhibitors; 840 tested, 48% active; AID 602200
VDR bla: VDR (human) inhibition, cell-based beta-lactamase validation; shares compounds with VDR inhibitor; VDR beta-lactamase reporter cells, FRET ratio; cells co-treated with VDR agonist LG190178; Potency, µM (top dose mostly 46.1 µM), usual class: inhibitors; 840 tested, 23% active; AID 602202
VDR cytotox: cytotoxic in counter-screen for VDR inhibitors; 840 tested, 18% active; cytotoxicity counter-screen, cell viability, qHTS; Potency, µM (titrated, usually from 48.3 µM), hits mostly cytotoxic; shares compounds with VDR inhibitor; note: nearly all actives have a fitted effect of over 75% in size
Hits are given with their value; . = inactive; ? = inconclusive; / = not tested or not shown. Hits are enriched below; roughly 3.1% of the tested compounds scored in any of these assays. Unless noted, calls come from the whole dose curve; as a rule, active = well fitted curve in the direction sought with a large enough effect; inconclusive = small, poorly fitted or top-dose-only effect, or another doubt; inactive = no such curve, though single readings can be large; an effect the other way counts as inactive or inconclusive.

SMILES	VDR inhibitor	PLK1 PBD block	TSHR antag	Vif-A3F inh	Vif-APOBEC3G blk	VDR inh confirm	VDR FP	VDR bla	VDR cytotox	others
COc1ccc([N+](=O)[O-])c(S(=O)(=O)c2ccc(Cl)cc2)n1	32µM	3µM	.	.	?	3	?	7.3µM	?
CCCC(C)C1(CC)C(=O)NC(=S)NC1=O (configuration not stated)	.	/	/	/	/	/	/	/	/
C[C@]12CCC3C(C=CC4=CC(=O)CC[C@]43C)C1CC[C@]2(O)CCC(=O)O (some centres not stated)	.	/	/	/	/	/	/	/	/
C[C@@H](C1CC[C@@]2(O)C3=CC(=O)[C@@H]4C[C@@H](O)[C@@H](O)C[C@]4(C)[C@H]3CC[C@]12C)[C@H](O)CCC(C)(C)O (some centres not stated)	.	/	/	/	.	/	/	/	/
CCCCCCCCOC(=O)c1ccccc1C(=O)OCCCCCCCC	.	/	/	/	/	/	/	/	/
CCOc1ccc(/C=C2/C(=O)NC(=O)N(CCc3ccc(F)cc3)C2=O)cc1	79µM	2.7µM	.	.	.	?	18µM	.	?
CC(C)NC(C)C(=O)c1ccc2ccccc2c1 (configuration not stated)	.	.	.	.	.	/	/	/	/
C[C@@]12CC[C@H](O)C[C@@H]1CC[C@H]1[C@@H]2C[C@@H](O)[C@]2(C)[C@@H](C3=CC(=O)OC3)CC[C@]12O	.	/	/	/	/	/	/	/	/
COc1ccc(-n2c(O)c(/C=C3\C=Nc4ccc(Br)cc43)c(=O)[nH]c2=O)c(OC)c1	50µM	2.1µM	.	.	?	17	?	?	?
C[N+]1(C)CCO[C@](O)(c2ccc(-c3ccc([C@]4(O)C[N+](C)(C)CCO4)cc3)cc2)C1	.	/	/	/	/	/	/	/	/
CS(=O)(=O)c1ncc(Cl)c(C(=O)Nc2ccc3ccccc3c2)n1	13µM	9.5µM	?	.	.	8.4	?	16µM	?
N#CC1c2ccccc2-n2nncc2CN1Cc1cc(Cl)cc(Cl)c1 (configuration not stated)	20µM	?	/	.	?	3.4	2.8µM	10µM	4.1µM
O=NN1CCCC1c1cccnc1 (configuration not stated)	.	/	/	/	/	/	/	/	/
COc1ccc(OC)c(-n2c(O)c(C=NCc3ccc4c(c3)OCO4)c(=O)[nH]c2=O)c1	.	.	.	.	.	/	/	/	/
CCOc1ccc(N2C(=O)NC(=O)/C(=C\c3ccccc3[N+](=O)[O-])C2=O)cc1	32µM	9.5µM	.	.	.	9.5	?	.	.
NC1=C([N+](=O)[O-])C(c2ccc3c(c2)OCO3)c2c(c3ccccc3oc2=O)O1 (configuration not stated)	.	.	.	.	.	/	/	/	/
O=c1oc2ccccc2c(O)c1[C@H]1c2ccc(O)cc2Oc2c1c(=O)oc1ccccc21	79µM	?	.	.	?	30	?	21µM	.
CCC12CN3CC(CC)(CN(C1)C3c1ccccn1)C2=O (configuration not stated)	.	/	/	.	.	/	/	/	/
CCC(C)c1ccc(N2C(=O)NC(=O)/C(=C/c3cccn3CCOc3ccc(C)cc3)C2=O)cc1 (configuration not stated)	.	.	.	.	.	/	/	/	/
COc1ccc(C(=O)/C=C2/C(=O)Nc3ccccc32)c(OC)c1	35µM	?	.	.	.	21	?	?	13µM
N#Cc1ccc(CN2CC3(CCNCC3)C2)cc1	.	/	/	/	/	/	/	/	/
CCN(CC)C(=O)N[C@H]1C=C2c3cccc4[nH]cc(c34)C[C@@H]2N(C)C1	.	/	/	/	/	/	/	/	/	USP1 UbRho=.
CCn1cc(C(=O)c2cccs2)c2ccccc21	.	.	.	.	.	/	/	/	/
OCCN1CCN(CCCN2c3ccccc3Sc3ccc(C(F)(F)F)cc32)CC1	.	.	.	.	.	/	/	/	/	USP1 UbRho=?
CCCCn1c(NC(=O)c2ccc(Br)o2)c(C(=O)OCC)c2nc3ccccc3nc21	?	?	.	?	?	2.5	1.4µM	?	?
SMILES	VDR inhibitor	PLK1 PBD block	TSHR antag	Vif-A3F inh	Vif-APOBEC3G blk	VDR inh confirm	VDR FP	VDR bla	VDR cytotox	others
COC(=O)C[C@]1(C(=O)OC)CN(C#N)N(c2ccc(Cl)cc2)C12c1ccccc1-c1ccccc12	20µM	.	.	.	.	?	6.3µM	3.7µM	2.9µM
CCN1C(=O)/C(=C\C(=O)c2cccs2)c2cc(Br)ccc21	35µM	5.3µM	.	.	.	6.7	?	?	?
Cc1ccc(N2C(=O)NC(=O)/C(=C\c3cnc(-c4ccccc4)nc3)C2=O)cc1	22µM	8.4µM	.	?	.	27	?	.	.
FC(F)(F)c1ccc2c(c1)N(CCCN1CCN(CCCl)CC1)c1ccccc1S2	.	.	.	.	.	/	/	/	/
CN1C2CCC1/C(=C/c1ccccn1)C(=O)/C2=C\c1ccccn1	28µM	27µM	.	.	?	2.7	?	2.1µM	21µM
c1cc(CN2CC3(CCNCC3)C2)ccn1	.	/	/	/	/	/	/	/	/
COC(=O)[C@@H]1[C@@H](C(=O)OC)C2(c3ccccc3-c3ccccc32)N(c2ccc(Cl)cc2)N1C#N	?	.	.	.	.	/	/	/	/
CC(=O)OCOCC(=O)OCO[P+](=O)C(OCOC(C)=O)c1cc([N+](=O)[O-])ccc1Oc1ccc(Br)cc1 (configuration not stated)	.	/	/	/	/	/	/	/	/
CCCCCCCCCCCCCCOS(=O)(=O)O	28µM	/	/	/	/	/	/	/	/
C[C@@H]1O[C@H](C[N+](C)(C)C)C[C@@H]1O	.	/	/	/	/	/	/	/	/
CCOC(=O)COc1ccc(/C=C2\C(=O)NC(=S)N(c3ccc(OC)cc3)C2=O)cc1OC	45µM	15µM	.	.	.	24	14µM	.	.
O=[N+]([O-])c1ccc(Sc2nc3ccccc3o2)c([N+](=O)[O-])c1	25µM	5.3µM	-71	.	.	19	14µM	?	?
Cc1c(C)n(O)c2ccc3nonc3c12	.	19µM	.	.	.	/	/	/	/
Clc1ccccc1-c1cncnc1NCCc1cnc[nH]1	.	/	/	/	/	/	/	/	/
CCC(C)n1c(=O)[nH]c(C)c(Br)c1=O (configuration not stated)	.	/	/	/	/	/	/	/	/
Cn1cccc1/C=C1/C(=O)NC(=O)N(Cc2ccccc2)C1=O	?	?	.	?	.	/	/	/	/
